{"source": "PubChem BioAssay (EPA / NIEHS)", "note": "Several values for one entry are separate records, joined by “and”; a condition that tells them apart may be missing. Equal values may be shown once. Activity calls are given as the source filed them. Rule for the calls: active = hit-call score of the fitted dose curve at least 0.9, where 1 is the maximum; inactive = score below 0.9."}
{"read-out": "Interleukin-8 (IL8), CXCL8 (gene 3576)", "test": "BSK_SAg_IL8: BioMAP Diversity Plus: SAg Assay for Interleukin-8 (IL8) Biomarker Activity (AID 2283094)", "conditions": "primary human HUVEC with PBMC; actives raise or lower the signal", "experimental": "BSK_SAg is a cell-based, multiplexed-readout assay that uses umbilical vein endothelium and peripheral blood mononuclear cells, a human vascular primary cell co-culture, with measurements taken at 24 hours after chemical dosing in a 96-well plate.BSK_SAg_IL8 is an assay component measured in the BSK_SAg assay. It measures IL-8 antibody related to regulation of gene expression using ELISA technology.Data from the assay component BSK_SAg_IL8 was analyzed into 1 assay endpoint. This assay endpoint, BSK_SAg_IL8, was analyzed with bidirectional fitting relative to DMSO as the negative control and baseline of activity. Using a type of binding reporter, gain or loss-of-signal activity can be used to understand changes in the signaling as they relate to the gene CXCL8. Furthermore, this assay endpoint can be referred to as a primary readout, because this assay has produced multiple assay endpoints where this one serves a signaling function. To generalize the intended target to other relatable targets, this assay endpoint is annotated to the cytokine intended target family, where the subfamily is interleukins.\nThe levels of cell surface (or secreted, indicated by the prefix \"s\") biomarker endpoints were measured by ELISA. Overt cytotoxicity to cells in confluent adherent cultures (all systems other than the BT system) was assessed by measuring total protein levels using sulforhodamine B (SRB) staining in parallel cultures at the time of biomarker measurements, indicated as SRB endpoints. For proliferation assays for adherent cell types, individual cell types are cultured at sub-confluence and relative cell numbers quantified by SRB staining at time points optimized for each system (48 h: 3C and CASM3C systems; 72 h: BT and HDF3CGF systems; 96 h: SAg system). SRB was performed by staining cells with 0.1% SRB after fixation with 10% TCA and reading wells at 560 nm.Viability and proliferation of PBMC (T cells) was quantified by Alamar Blue reduction for the SAg and BT systems. For PBMC viability (referred to as PBMC Cytotoxicity within the assay endpoint names), cells were plated (75,000/well in a 96-well plate) and then chemical samples added for 1 h before addition of activators, SEB and TSST-1 (20 ng/mL final concentration each). Cells were incubated for 90 h. Then, Alamar Blue (20 uL/well) (Invitrogen, Cat DAL1100) was added for 6 h, and the plates were read with a fluorescence microplate reader at 546/580 nm (excitation/emission). For PBMC proliferation, cells were plated and activated as above but incubated for only 16 h prior to addition of Alamar Blue. Plates were read after 6 h."}
{"smiles": "COc1nc(NC(C)C)nc(NC(C)C)n1", "outcome": "inactive"}
{"smiles": "CCOc1cc(Oc2ccc(C(F)(F)F)cc2Cl)ccc1[N+](=O)[O-]", "AC50": "12.5 µM (active)"}
{"smiles": "CCNc1nc(Cl)nc(NC(C)C)n1", "outcome": "inactive"}
{"smiles": "CCc1nn(C)c(C(=O)NCc2ccc(C(C)(C)C)cc2)c1Cl", "AC50": "5.02 µM (active)"}
{"smiles": "C=CCC1=C(C)[C@@H](OC(=O)[C@@H]2[C@@H](C=C(C)C)C2(C)C)CC1=O", "AC50": "25.3 µM (active)"}
{"smiles": "O=C(O)COc1nc(Cl)c(Cl)cc1Cl", "outcome": "inactive"}
{"smiles": "COC(=O)c1ccccc1C(=O)OC", "outcome": "inactive"}
{"smiles": "CC1=C(C(=O)Nc2ccccc2)SCCO1", "outcome": "inactive"}
{"smiles": "Cc1ccc(-c2c(Cl)nc(C#N)n2S(=O)(=O)N(C)C)cc1", "AC50": "13.4 µM (active)"}
{"smiles": "CCCCC(CC)COC(=O)c1ccccc1C(=O)OCC(CC)CCCC", "note": "(stereo not given)", "outcome": "inactive"}
{"smiles": "CNC(=S)S", "outcome": "inactive"}
{"smiles": "CCCCNC(=O)OCC#CI", "AC50": "22.1 µM (active) and 14.7 µM (active)"}
{"smiles": "CCON=C(CC)C1=C(O)CC(c2c(C)cc(C)cc2C)CC1=O", "note": "(stereo not given)", "outcome": "inactive"}
{"smiles": "COc1nc(C)nc(NC(=O)NS(=O)(=O)c2ccccc2Cl)n1", "outcome": "inactive"}
{"smiles": "N#CC(CCc1ccc(Cl)cc1)(Cn1cncn1)c1ccccc1", "note": "(stereo not given)", "outcome": "inactive"}
{"smiles": "CC1COC(Cn2cncn2)(c2ccc(Oc3ccc(Cl)cc3)cc2Cl)O1", "note": "(stereo not given)", "AC50": "15.8 µM (active)"}
{"smiles": "COc1ccc(C(c2ccc(OC)cc2)C(Cl)(Cl)Cl)cc1", "AC50": "11.9 µM (active)"}
{"smiles": "C=CC1(C)OC(=O)N(c2cc(Cl)cc(Cl)c2)C1=O", "note": "(stereo not given)", "outcome": "inactive"}
{"smiles": "N#Cc1nn(-c2c(Cl)cc(C(F)(F)F)cc2Cl)c(N)c1S(=O)C(F)(F)F", "note": "(stereo not given)", "AC50": "27.8 µM (active)"}
{"smiles": "CCOP(=S)(OCC)SCn1c(=O)oc2cc(Cl)ccc21", "AC50": "26.8 µM (active)"}
{"smiles": "CCCN(CCC)c1c([N+](=O)[O-])cc(S(N)(=O)=O)cc1[N+](=O)[O-]", "AC50": "39.7 µM (active) [middle of 4 runs]"}
{"smiles": "COC(=O)C=C(C)OP(=O)(OC)OC", "outcome": "inactive"}
{"smiles": "CCOC(=O)C(Cl)Cc1cc(-n2nc(C)n(C(F)F)c2=O)c(F)cc1Cl", "note": "(stereo not given)", "outcome": "inactive"}
{"smiles": "CN(C)C(=S)SSC(=S)N(C)C", "AC50": "18.6 µM (active)"}
{"smiles": "C#CCOS(=O)OC1CCCCC1Oc1ccc(C(C)(C)C)cc1", "note": "(stereo not given)", "AC50": "1.92 µM (active)"}
{"smiles": "CON(C)C(=O)Nc1ccc(Cl)c(Cl)c1", "outcome": "inactive"}
{"smiles": "COP(=S)(OC)Oc1nc(Cl)c(Cl)cc1Cl", "outcome": "inactive"}
{"smiles": "CCCC1COC(Cn2cncn2)(c2ccc(Cl)cc2Cl)O1", "note": "(stereo not given)", "outcome": "inactive"}
{"smiles": "Fc1ccc(Oc2ccnc3cc(Cl)cc(Cl)c23)cc1", "AC50": "15.9 µM (active)"}
{"smiles": "C=CCC1=C(C)C(OC(=O)C2C(C=C(C)C)C2(C)C)CC1=O", "note": "(stereo not given)", "AC50": "28.9 µM (active) [middle of 4 runs]"}
{"smiles": "CCOC(=O)CC(SP(=S)(OC)OC)C(=O)OCC", "note": "(stereo not given)", "outcome": "inactive"}
{"smiles": "O=C(O)c1nc(Cl)ccc1Cl", "outcome": "inactive"}
{"smiles": "CNC(=O)ON=CC(C)(C)SC", "outcome": "inactive"}
{"smiles": "COC(=O)C(C)Oc1ccc(Oc2ccc(Cl)cc2Cl)cc1", "note": "(stereo not given)", "outcome": "inactive"}
{"smiles": "COc1nc(C)nc(NC(=O)NS(=O)(=O)c2ccccc2CCC(F)(F)F)n1", "outcome": "inactive"}
{"smiles": "CCCCOC(=O)c1ccccc1C(=O)OCCCC", "outcome": "inactive"}
{"smiles": "CC(Oc1ccc(Cl)cc1Cl)C(=O)O", "note": "(stereo not given)", "outcome": "inactive"}
{"smiles": "Cc1cc(Cl)ccc1OCC(=O)O", "outcome": "inactive"}
{"smiles": "COc1cnc(OC)n2nc(NS(=O)(=O)c3c(OCC(F)F)cccc3C(F)(F)F)nc12", "outcome": "inactive"}
{"smiles": "CC(C)(C)c1ccc(CSc2cnn(C(C)(C)C)c(=O)c2Cl)cc1", "AC50": "0.453 µM (active)"}
